# In PubChem BioAssay (NCATS):
# Values joined by “and” are separate entries in the source; they are usually repeats but may differ in a detail not shown here. Identical values can stand only once. Records with an inconclusive call do not appear. Active and inactive are the calls of the source. Unless noted, the rule behind the calls is not given here. Starred links: 1 amine or outer side, 2 acyl side, 3 side chain; linkers in the order of their positions; H or OH if unused. Positions of bridges follow the written chain, without caps; N, C: chain ends. Non-standard residues stand in square brackets, D forms with d. Residues, ends and D or L forms follow the SMILES beside them. *: point of attachment. X2 = NC1=C[C@@H](O)C[C@H]([C@H](N[*:1])C(=O)[*:2])N1; ΔAla(3-NHCONH2) = NC(=O)NC=C(N)C(=O)O; β3hOrn = NCCC[C@H](N)CC(=O)*; Dap = NC[C@H](N)C(=O)O
# What was measured:
# [1] = qHTS profiling of the MIPE4 collection as inhibitors of Plasmodium falciparum (3D7) proliferation (AID 743344);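 note: scaled between DMSO vehicle wells and 0.29 µM artemisinin as full inhibition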; details: P. falciparum 3D7 in erythrocytes, SYBR Green DNA fluorescence, 72 h; at 28.5 µM
# Method in brief: (§1)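 Parasite DNA was quantified by SYBR Green I fluorescence (ex 485, em 535 nm) after overnight lysis in saponin/Triton buffer at room temperature. Cultures at 0.3% parasitemia and 2.5% hematocrit were first exposed to compound for 72 h at 37 C; signals were normalised to artemisinin (0.29 uM) and vehicle wells.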
# [2] = qHTS profiling of the MIPE4 collection as inhibitors of Plasmodium falciparum (DD2) proliferation (AID 743345); details: P. falciparum Dd2 in erythrocytes, SYBR Green DNA, 72 h; at 28.5 µM
# Method in brief: as §1
# [3] = qHTS profiling of the MIPE4 collection as inhibitors of Plasmodium falciparum (DD2) proliferation (Rep 2) (AID 743346); details: P. falciparum Dd2 in erythrocytes, SYBR Green DNA, 72 h; at 28.5 µM
# Method in brief: as §1
# [4] = qHTS profiling of the MIPE4 collection as inhibitors of Plasmodium falciparum (HB3) proliferation (AID 743347);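 note: plate controls were DMSO vehicle wells for no effect and artemisinin wells for full effect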; details: P. falciparum HB3 in erythrocytes, SYBR Green DNA, 72 h; at 28.5 µM
# Method in brief: as §1
# [5] = target: Cytochrome P450 2C9 (Homo sapiens) (UniProt P11712); test: qHTS Assay for Inhibitors and Substrates of Cytochrome P450 2C9 (AID 883; active = well fitted curve in the direction sought with a large enough effect; an effect the other way counts as inactive or inconclusive; note: nearly all actives have a fitted effect of over 60% in size; note: potency is the fitted concentration of half-maximal effect; for activity change, negative = inhibition: % is set by controls: 0 for no effect and ±100 for the full control effect)
# Chain of Cytochrome P450 2C9 (Homo sapiens) (P11712 whole entry, looked up): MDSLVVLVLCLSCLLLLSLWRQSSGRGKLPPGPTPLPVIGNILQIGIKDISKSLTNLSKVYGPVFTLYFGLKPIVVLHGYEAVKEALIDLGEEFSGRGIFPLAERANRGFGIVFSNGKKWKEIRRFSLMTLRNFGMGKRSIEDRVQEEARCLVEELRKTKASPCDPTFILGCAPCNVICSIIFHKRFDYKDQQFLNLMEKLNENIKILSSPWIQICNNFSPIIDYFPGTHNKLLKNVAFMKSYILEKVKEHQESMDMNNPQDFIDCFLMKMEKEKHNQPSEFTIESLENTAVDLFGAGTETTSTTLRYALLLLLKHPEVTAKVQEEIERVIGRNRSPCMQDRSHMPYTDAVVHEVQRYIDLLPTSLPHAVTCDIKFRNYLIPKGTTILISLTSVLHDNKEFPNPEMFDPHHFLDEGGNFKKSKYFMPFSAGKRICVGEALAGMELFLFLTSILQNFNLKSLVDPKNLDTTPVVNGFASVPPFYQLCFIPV
# Method in brief: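 Signal: luciferase luminescence reporting luciferin produced by CYP2C9. Conditions: 10nM enzyme, Luciferin-H 100uM at KM, 25mM KPO4, 37C, 60 min NADPH-driven reaction. Reference: 57uM sulphaphenazole as 100% inhibition.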
# [6] = target: Cytochrome P450 3A4 (Homo sapiens) (UniProt P08684); test: qHTS Assay for Inhibitors and Substrates of Cytochrome P450 3A4 (AID 884; active = well fitted curve in the direction sought with a large enough effect; an effect the other way counts as inactive or inconclusive; note: nearly all actives have a fitted effect of over 50% in size; note: potency is the fitted concentration of half-maximal effect; for activity change, negative = inhibition: % is set by controls: 0 for no effect and ±100 for the full control effect)
# Chain of Cytochrome P450 3A4 (Homo sapiens) (P08684 whole entry, looked up): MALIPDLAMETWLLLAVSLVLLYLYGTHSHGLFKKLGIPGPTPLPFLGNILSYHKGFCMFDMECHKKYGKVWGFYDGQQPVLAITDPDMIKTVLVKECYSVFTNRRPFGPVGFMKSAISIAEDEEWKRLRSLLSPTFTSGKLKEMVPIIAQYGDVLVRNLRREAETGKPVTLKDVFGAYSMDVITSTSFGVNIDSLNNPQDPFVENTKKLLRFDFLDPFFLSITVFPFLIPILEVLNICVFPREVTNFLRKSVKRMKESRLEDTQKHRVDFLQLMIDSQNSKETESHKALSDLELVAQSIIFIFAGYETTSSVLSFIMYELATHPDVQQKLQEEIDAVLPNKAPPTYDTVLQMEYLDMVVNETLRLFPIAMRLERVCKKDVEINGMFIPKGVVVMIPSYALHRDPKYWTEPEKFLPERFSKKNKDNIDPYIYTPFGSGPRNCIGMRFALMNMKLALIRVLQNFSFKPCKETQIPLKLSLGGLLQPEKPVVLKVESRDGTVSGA
# Method in brief: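 Luminescent readout of luciferin produced by CYP3A4 (20 nM) dealkylation of Luciferin-PPXE, 25 uM (its KM). NADPH-driven reaction ran 60 min at RT after 10 min compound preincubation; data scaled to 57 uM ketoconazole as 100% inhibition.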
# [7] = target: Cytochrome P450 3A4 (Homo sapiens) (UniProt P08684); test: qHTS Assay for Activators of Cytochrome P450 3A4 (AID 885; active = well fitted curve in the direction sought with a large enough effect; an effect the other way counts as inactive or inconclusive; note: nearly all actives have a fitted effect of over 65% in size)
# Method in brief: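 Activators are scored by enhanced luminescence from CYP3A4 conversion of luciferin-PPXE (25uM, equal to KM) to luciferin, after 60 min at RT with an NADPH-regenerating system.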
# [8] = qHTS profiling for inhibitors of Plasmodium falciparum (3D7) proliferation (AID 743322);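 note: infected erythrocytes exposed to compound for 72 h before lysis; 100% = DMSO vehicle wells and 0% = 0.29 µM artemisinin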; details: P. falciparum 3D7 proliferation; at 28.7 µM (top of the series)
# Method in brief: as §1
# [9] = qHTS profiling for inhibitors of Plasmodium falciparum (DD2) proliferation (AID 743323); details: lower = more inhibition; at 28.7 µM (top of the series)
# Method in brief: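 1536-well qHTS; infected RBCs 0.3% parasitemia/2.5% Hct final; cpd 72 h 37 C 5% CO2; lysis buffer + SYBR Green I, o/n RT dark; FI 485/535; norm. to 0.29 uM artemisinin and DMSO, plate-stack corrected.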
# [10] = qHTS profiling for inhibitors of Plasmodium falciparum (HB3) proliferation (AID 743324; active = well fitted curve in the direction sought with a large enough effect; an effect the other way counts as inactive or inconclusive;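 note: 100% = DMSO vehicle wells and 0% = artemisinin-treated control wells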); details: Plasmodium falciparum HB3 blood-stage proliferation; at 28.7 µM (top of the series)
# Method in brief: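 SYBR Green fluorescence (485 ex/535 em) of lysed cultures, incubated overnight at room temperature in the dark, quantifies parasite DNA. Infected erythrocytes at 0.3% parasitemia and 2.5% hematocrit were exposed 72 h; values normalized to DMSO and 0.29 uM artemisinin controls.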
# [11] = target: Cytochrome P450 2D6 (Homo sapiens) (UniProt P10635); test: qHTS Assay for Inhibitors and Substrates of Cytochrome P450 2D6 (AID 891; active = well fitted curve in the direction sought with a large enough effect; an effect the other way counts as inactive or inconclusive;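 note: luciferin methyl ether substrate demethylated by CYP2D6 with NADPH regeneration; % is set by controls: 0 for no effect and ±100 for the full control effect; nearly all actives have a fitted effect of over 60% in size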)
# Chain of Cytochrome P450 2D6 (Homo sapiens) (P10635 whole entry, looked up): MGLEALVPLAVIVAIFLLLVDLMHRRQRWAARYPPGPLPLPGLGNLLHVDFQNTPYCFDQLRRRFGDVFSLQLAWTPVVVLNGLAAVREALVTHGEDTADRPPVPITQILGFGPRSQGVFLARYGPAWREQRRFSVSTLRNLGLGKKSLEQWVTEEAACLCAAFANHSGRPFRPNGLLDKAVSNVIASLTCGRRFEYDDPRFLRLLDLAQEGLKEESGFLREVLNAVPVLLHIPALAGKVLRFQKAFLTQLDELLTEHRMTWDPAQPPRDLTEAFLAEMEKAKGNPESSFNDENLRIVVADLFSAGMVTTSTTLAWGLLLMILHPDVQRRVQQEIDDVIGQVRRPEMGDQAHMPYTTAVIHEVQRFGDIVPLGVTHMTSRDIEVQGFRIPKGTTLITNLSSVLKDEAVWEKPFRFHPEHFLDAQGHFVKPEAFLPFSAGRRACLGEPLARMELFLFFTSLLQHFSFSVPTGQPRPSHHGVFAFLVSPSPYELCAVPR
# Method in brief: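 Luminescent read-out of luciferin formed by 5 nM human CYP2D6 demethylating 30 uM Luciferin-ME EGE (Km level) over 60 min at room temperature after NADPH regeneration addition. Data normalized to full inhibition by 1.43 uM quinidine.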
compound,measurement,setting,value
CC(C)=CCCC(C)=CCNCCNC1C2CC3CC(C2)CC1C3 (stereo not drawn),"parasite growth, % of DMSO control",[1],4.83%
same,"parasite growth remaining, % of DMSO control (lower = more inhibition)",[2],6.17%
same,"parasite growth, % of control (lower = inhibition)",[3],13.8%
same,"growth, % of control",[4],2.71%
CN([C@@H](Cc1ccc(O[S+](=O)([O-])c2cccc3cnccc23)cc1)C(=O)N1CCN(C(=O)OCc2ccccc2)CC1)[S+](=O)([O-])c1cccc2cnccc12,"parasite growth, % of DMSO control",[1],4.76%
same,"parasite growth remaining, % of DMSO control (lower = more inhibition)",[2],6.72%
same,"parasite growth, % of control (lower = inhibition)",[3],26.8%
same,"growth, % of control",[4],8.42%
CC1(C)O[C@@H]2[C@H]3OC(C)(C)O[C@]3(COS(N)(=O)=O)OC[C@H]2O1,"parasite growth, % of DMSO control",[1],103%
same,"parasite growth remaining, % of DMSO control (lower = more inhibition)",[2],93.9%
same,"parasite growth, % of control (lower = inhibition)",[3],101%
same,"growth, % of control",[4],59.9%
C=CC[C@@H]1C=C[C@H](O/N=C2\c3cc(OC)ccc3O[C@H](c3cccc(OC)c3)[C@H]2O)[C@H](CO)O1,Potency,[5],398 nM (active)
C[C@]1(COc2ccc(N3CCC(Oc4ccc(OC(F)(F)F)cc4)CC3)cc2)Cn2cc([N+](=O)[O-])nc2O1,"parasite growth, % of DMSO control",[1],81.7%
same,"parasite growth remaining, % of DMSO control (lower = more inhibition)",[2],82%
same,"parasite growth, % of control (lower = inhibition)",[3],90.2%
same,"growth, % of control",[4],88.7%
CN(C(=O)OC(C)(C)C)[C@@H](Cc1ccc(O[S+](=O)([O-])c2cccc3cnccc23)cc1)C(=O)N1CCN(C(=O)OCc2ccccc2)CC1,"parasite growth, % of DMSO control",[1],5.7%
same,"parasite growth remaining, % of DMSO control (lower = more inhibition)",[2],6.02%
same,"parasite growth, % of control (lower = inhibition)",[3],18.5%
same,"growth, % of control",[4],8.16%
CC(C)(C)OC(=O)N[C@@H](Cc1ccc(O[S+](=O)([O-])c2cccc3cnccc23)cc1)C(=O)Nc1ccc(-c2ccccc2)cc1,"parasite growth, % of DMSO control",[1],5.81%
same,"parasite growth remaining, % of DMSO control (lower = more inhibition)",[2],8.82%
same,"parasite growth, % of control (lower = inhibition)",[3],13.9%
same,"growth, % of control",[4],4.11%
CN[C@@H]1[C@@H](O[C@H]2[C@H](O[C@H]3[C@H](O)[C@@H](O)[C@H](N=C(N)N)[C@@H](O)[C@H]3N=C(N)N)O[C@@H](C)[C@]2(O)C=O)O[C@@H](CO)[C@H](O)[C@H]1O,"parasite growth, % of DMSO control",[1],93.9%
same,"parasite growth remaining, % of DMSO control (lower = more inhibition)",[2],105%
same,"parasite growth, % of control (lower = inhibition)",[3],118%
same,"growth, % of control",[4],86.4%
CC(=O)NCC1CN(c2ccc(N3CCOCC3)c(F)c2)C(=O)O1 (stereo not drawn),"parasite growth, % of DMSO control",[1],91.2%
same,"parasite growth remaining, % of DMSO control (lower = more inhibition)",[2],94.2%
same,"parasite growth, % of control (lower = inhibition)",[3],75.9%
same,"growth, % of control",[4],99%
CCOC(=O)[C@]1(C(NC(=O)OC)c2cccc(F)c2)CCCC1=O (stereo partly drawn),Potency,[5],inactive
same,"activity change, negative = inhibition",[6],-16.9% [at 11.4 µM] (inactive)
Cc1ccc(S(=O)(=O)N[C@H]2COC(=O)C/C=C\[C@@H](C)COC(=O)C/C=C\[C@@H]2C)cc1,Potency,[5],inactive
same,Potency,[6],3.16 µM (active)
same,"activity change, positive = activation",[7],-68.8% [at 11.4 µM] (inactive)
CC(=O)OC[C@@H]1O[C@@H](O/N=C2/C[C@@H](O)[C@@H](O)[C@@H]3[C@@H]4C(=O)N(C5CCCCC5)C(=O)[C@H]4CC[C@@H]23)[C@H](OC(C)=O)[C@H](OC(C)=O)[C@@H]1OC(C)=O,Potency,[5],inactive
CO[C@H]1COC(=O)C/C=C\[C@H](C)[C@@H](OC)COC(=O)[C@@H](C)COC(=O)C/C=C\[C@@H]1C,Potency,[5],2510 nM (active)
C[C@H]1CC[C@H]2C(=O)N[C@H](Cc3ccccc3)C(=O)N2[C@@H]1c1ccccc1,Potency,[5],inactive
same,Potency,[6],2.51 µM (active)
same,"activity change, positive = activation",[7],-99.1% [at 11.4 µM] (inactive)
NCCC[C@H](N)CC(=O)N[C@H]1CNC(=O)[C@H]([C@H]2C[C@H](O)C=C(N)N2)NC(=O)C(=CNC(N)=O)NC(=O)[C@H](CO)NC(=O)[C@H](CO)NC1=O (β3hOrn-[Dap]SS[ΔAla(3-NHCONH2)][X2]; lactam 1-C),"parasite growth, % of DMSO control",[1],96%
same,"parasite growth remaining, % of DMSO control (lower = more inhibition)",[2],96%
same,"parasite growth, % of control (lower = inhibition)",[3],133%
same,"growth, % of control",[4],100%
COC1=C2C[C@H](C)C[C@H](OC)[C@@H](O)[C@@H](C)C=C(C)[C@H](OC(N)=O)[C@@H](OC)C=CC=C(C)C(=O)NC(=CC1=O)C2=O,"parasite growth, % of DMSO control",[1],5.44%
same,"parasite growth remaining, % of DMSO control (lower = more inhibition)",[2],7.35%
same,"parasite growth, % of control (lower = inhibition)",[3],6.42%
same,"growth, % of control",[4],2.93%
COc1cccc([C@H]2Oc3ccc(OC)cc3/C(=N\O[C@@H](C)c3cn([C@H](CO)Cc4ccccc4)nn3)[C@@H]2O)c1,Potency,[5],1580 nM (active)
same,Potency,[6],3.16 µM (active) and 3.98 µM (active)
same,"activity change, positive = activation",[7],-102% [at 11.4 µM] (inactive) and -98.9% [at 11.4 µM] (inactive)
COc1cc(C)c2c(Oc3cccc(C(F)(F)F)c3)c(OC)cc(NCCCC(C)N)c2n1 (stereo not drawn),"parasite growth, % of DMSO control",[1],3.66%
same,"parasite growth remaining, % of DMSO control (lower = more inhibition)",[2],6.22%
same,"parasite growth, % of control (lower = inhibition)",[3],16%
same,"growth, % of control",[4],2.71%
CCCNC(=O)OC[C@@H]1O[C@H](CCO/N=C(\C)CCN2CCc3nc(-c4ccccc4)c(-c4ccccc4)cc3C2)C=C[C@@H]1Oc1ccc(OC)cc1,Potency,[5],2000 nM (active)
same,Potency,[6],3.16 µM (active)
same,"activity change, positive = activation",[7],-74.2% [at 11.4 µM] (inactive)
C[C@H]1Cc2c([nH]c3cc(Cl)c(F)cc23)[C@@]2(N1)C(=O)Nc1ccc(Cl)cc12,remaining parasite growth % (stronger effect = lower value),[8],-1.02%
same,"activity, percent of control",[9],-0.226%
same,"remaining proliferation (% of control), lower = more inhibition",[10],0.369%
same,"parasite growth, % of DMSO control",[1],5.02%
same,"parasite growth remaining, % of DMSO control (lower = more inhibition)",[2],6.27%
same,"parasite growth, % of control (lower = inhibition)",[3],33.6%
same,"growth, % of control",[4],7.99%
COC(=O)NC(/C(C(=O)OC)=C(\C)NCc1ccccc1)c1cccc(C)c1 (stereo not drawn),Potency,[5],inactive
same,"activity change, negative = inhibition",[6],-22.4% [at 11.4 µM] (inactive)
CO[C@H]1C=CO[C@@]2(C)Oc3c(C)c(O)c4c(O)c(c(C=NN5CCN(C)CC5)c(O)c4c3C2=O)NC(=O)C(C)=CC=CC(C)[C@H](O)[C@@H](C)[C@@H](O)[C@@H](C)[C@@H](OC(C)=O)[C@H]1C (stereo partly drawn),"parasite growth, % of DMSO control",[1],4.07%
same,"parasite growth remaining, % of DMSO control (lower = more inhibition)",[2],6.12%
same,"parasite growth, % of control (lower = inhibition)",[3],8.95%
same,"growth, % of control",[4],6.73%
CC1CCC2C(=O)N3C(CCC(C)[C@@H]3c3cccc(N4CCOCC4)c3)C(=O)N2C1c1cccc(Br)c1 (stereo partly drawn),Potency,[5],2510 nM (active)
same,Potency,[6],0.0251 µM (active)
same,"activity change, positive = activation",[7],-62% [at 11.4 µM] (inactive)
same,Potency,[11],inactive
